# Measurements reported in the supplement of paper PMC12494721.
# Counter-ions that a name gives are not always drawn.
# Assays:
# Details in all cases: incubation time: 27 h, anaerobic, 37 °C;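 for the amine columns active = adjusted P below 0.05 in both replicates with a change the same way and a mean fold change under 0.8 or over 1.25; inactive = the rest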
# [1] = system: Clostridium sporogenes DSM 1664; assay: growth (OD595) fold change vs plate DMSO controls (fold change (ratio)); higher = more growth
# Outline: (§1)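 The 96-well mGAM cultures had been kept anaerobic for 27 h at 37 °C before being shaken and read at 595 nm. Blank subtraction, compound background correction with 20 µM compound solutions in water, and a calibration factor of 5 turned the readings into OD. Growth is given as the fold change versus the median of plate DMSO controls. Fold changes above 1.5 were set to NA, and the values are means of 2 biological replicates.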
# [2] = system: Escherichia coli IAI1; assay: as above
# Outline: as §1
# [3] = system: Klebsiella aerogenes DSM 30053; assay: as above
# Outline: as §1
# [4] = system: Ruminococcus gnavus DSM 108212; assay: as above
# Outline: as §1
# [5] = system: Klebsiella aerogenes DSM 30053; assay: fold change of Histamine concentration vs plate DMSO controls (fold change (ratio)); higher = more amine produced, active = hit call of the paper (significant change in both replicates, either direction)
# Outline: (§2)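 Extracts of whole anaerobic mGAM cultures were analysed for amines by LC–triple-quadrupole MS with dynamic MRM and external calibration curves, with drift corrected within batch. Four gut strains were grown at 37 °C for 27 h in 80 µL wells with compounds at 20 µM final, sweeteners at 50 µM final. Each value expresses fold change over plate DMSO controls. The average of 2 biological replicates is shown.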
# [6] = system: Clostridium sporogenes DSM 1664; assay: fold change of Tryptamine concentration vs plate DMSO controls (fold change (ratio)); higher = more amine produced, active = hit call of the paper (significant change in both replicates, either direction)
# Outline: as §2
# [7] = system: Ruminococcus gnavus DSM 108212; assay: as above
# Outline: as §2
# [8] = system: Escherichia coli IAI1; assay: fold change of Putrescine concentration vs plate DMSO controls (fold change (ratio)); higher = more amine produced, active = hit call of the paper (significant change in both replicates, either direction)
# Outline: as §2
# [9] = system: Klebsiella aerogenes DSM 30053; assay: as above
# Outline: as §2
# [10] = system: Escherichia coli IAI1; assay: fold change of Cadaverine concentration vs plate DMSO controls (fold change (ratio)); higher = more amine produced, active = hit call of the paper (significant change in both replicates, either direction)
# Outline: as §2
# [11] = system: Klebsiella aerogenes DSM 30053; assay: as above
# Outline: as §2
# [12] = system: Ruminococcus gnavus DSM 108212; assay: fold change of 2-Phenylethylamine concentration vs plate DMSO controls (fold change (ratio)); higher = more amine produced, active = hit call of the paper (significant change in both replicates, either direction)
# Outline: as §2
SMILES,growth [1],growth [2],growth [3],growth [4],fold change of Histamine concentration [5],fold change of Tryptamine concentration [6],fold change of Tryptamine concentration [7],fold change of Putrescine concentration [8],fold change of Putrescine concentration [9],fold change of Cadaverine concentration [10],fold change of Cadaverine concentration [11],fold change of 2-Phenylethylamine concentration [12]
CC(NCCc1ccc(O)cc1)C(O)c1ccc(O)cc1 (stereo not drawn) [Ritodrine hydrochloride] (20 µM),0.998,0.987,0.985,0.697,0.979 (inactive),1 (inactive),1.02 (inactive),0.985 (inactive),1.01 (inactive),1.01 (inactive),1.01 (inactive),1.05 (inactive)
NC(CO)C(=O)NNCc1ccc(O)c(O)c1O (stereo not drawn) [Benserazide hydrochloride] (20 µM),0.879,1.06,0.985,0.988,1.08 (inactive),0.965 (inactive),1.03 (inactive),1.19 (inactive),1.03 (inactive),0.994 (inactive),0.991 (inactive),1.03 (inactive)
CN[C@H]1CC[C@@H](c2ccc(Cl)c(Cl)c2)c2ccccc21 [Sertraline] (20 µM),1.13,1.01,1.02,0.975,0.995 (inactive),1.01 (inactive),0.902 (inactive),1.03 (inactive),1 (inactive),1.1 (inactive),0.996 (inactive),1.02 (inactive)
CCN[C@@H]1C[C@H](N)[C@@H](O[C@H]2OC(CN)=CC[C@H]2N)[C@H](O)[C@H]1O[C@H]1OC[C@](C)(O)[C@H](NC)[C@H]1O [Netilmicin sulfate] (20 µM),0.949,0.93,0.898,0.912,0.845 (inactive),1.02 (inactive),0.901 (inactive),0.947 (inactive),0.995 (inactive),0.982 (inactive),0.993 (inactive),0.948 (inactive)
CNCCC=C1c2ccccc2CCc2ccccc21 [Nortriptyline hydrochloride] (20 µM),1.11,0.972,0.974,1.28,1.09 (inactive),1.06 (inactive),0.993 (inactive),0.975 (inactive),1.02 (inactive),1.04 (inactive),0.989 (inactive),1.03 (inactive)
CN1CCC(=C2c3ccccc3C=Cc3ccccc32)CC1 [Cyproheptadine hydrochloride] (20 µM),0.683,1.01,0.98,1.15,1.03 (inactive),1.18 (inactive),0.98 (inactive),0.969 (inactive),0.996 (inactive),0.973 (inactive),0.999 (inactive),1 (inactive)
Oc1cc(O)c2c(c1)O[C@H](c1ccc(O)c(O)c1)[C@@H](O)C2 [Cianidanol] (20 µM),1.04,0.998,0.998,1.06,1.03 (inactive),1.26 (active),0.867 (inactive),0.977 (inactive),0.95 (inactive),0.859 (inactive),0.993 (inactive),0.978 (inactive)
CC(=O)Oc1ccc(C(c2ccc(OC(C)=O)cc2)c2ccccn2)cc1 [Bisacodyl] (20 µM),0.976,0.978,0.993,0.731,1.06 (inactive),0.942 (inactive),0.988 (inactive),0.967 (inactive),1.02 (inactive),1 (inactive),0.998 (inactive),0.954 (inactive)
CC(C)C(=O)c1c(C(C)C)nn2ccccc12 [Ibudilast] (20 µM),0.946,0.973,1.02,0.991,1.02 (inactive),0.996 (inactive),1.08 (inactive),1.26 (inactive),0.984 (inactive),0.987 (inactive),0.997 (inactive),1.09 (inactive)
CN(C)C(=O)C(CCN1CCC(O)(c2ccc(Cl)cc2)CC1)(c1ccccc1)c1ccccc1 [Loperamide hydrochloride] (20 µM),1.1,1.04,1.05,0.853,0.935 (inactive),0.976 (inactive),0.949 (inactive),1 (inactive),0.963 (inactive),1.02 (inactive),1.02 (inactive),0.915 (inactive)
CN(C)C(=O)COC(=O)Cc1ccc(OC(=O)c2ccc(NC(=N)N)cc2)cc1 [Camostat mesylate] (20 µM),1.07,1.01,1.04,0.958,0.897 (inactive),1.01 (inactive),0.982 (inactive),1.02 (inactive),1.02 (inactive),1.02 (inactive),1.02 (inactive),0.999 (inactive)
C[C@]12CC[C@@H]3c4ccc(O)cc4CC[C@H]3[C@@H]1CC[C@@H]2O [Estradiol-17 beta] (20 µM),1.22,1.01,1.14,1.17,1.03 (inactive),0.984 (inactive),1.04 (inactive),0.989 (inactive),1 (inactive),1 (inactive),1 (inactive),1.04 (inactive)
O=C(Cn1c(=O)sc2ccc(Cl)cc21)N1CCN(CCO)CC1 [Tiaramide Hydrochloride] (20 µM),0.912,1,1,0.982,1.01 (inactive),1.08 (inactive),1.07 (inactive),0.959 (inactive),0.993 (inactive),0.963 (inactive),0.991 (inactive),1.13 (inactive)
CN(C)CCN(Cc1ccc(Cl)cc1)c1ccccn1 [Chloropyramine hydrochloride] (20 µM),0.894,1.03,0.92,0.771,0.98 (inactive),1.05 (inactive),1.16 (inactive),0.817 (inactive),0.975 (inactive),1.58 (active),0.994 (inactive),1.27 (inactive)
NC(=O)OCC(COC(N)=O)c1ccccc1 [Felbamate] (20 µM),1.07,0.986,0.988,0.902,0.989 (inactive),1.02 (inactive),1.05 (inactive),1 (inactive),0.993 (inactive),1.05 (inactive),0.985 (inactive),1.07 (inactive)
CC(=O)Oc1ccccc1C(=O)O [Acetylsalicylic acid] (20 µM),1.11,0.986,1.04,1.17,0.992 (inactive),1.03 (inactive),1.18 (inactive),0.992 (inactive),0.998 (inactive),0.93 (inactive),1.05 (inactive),1.18 (inactive)
Nc1nc2[nH]cnc2c(=S)[nH]1 [Tioguanine] (20 µM),1.3,0.969,1.09,0.899,1 (inactive),1.03 (inactive),1.01 (inactive),0.623 (active),0.987 (inactive),0.871 (inactive),0.998 (inactive),0.998 (inactive)
O=C(O)c1cccnc1 [Niacin] (20 µM),0.979,1.07,1.01,0.963,0.97 (inactive),0.994 (inactive),1.03 (inactive),1 (inactive),1.03 (inactive),0.981 (inactive),1.02 (inactive),0.993 (inactive)
CCOC(=O)[C@H](CCc1ccccc1)N[C@@H](C)C(=O)N1C(=O)N(C)C[C@H]1C(=O)O [Imidapril hydrochloride] (20 µM),1.19,1.05,1.05,1.2,0.963 (inactive),0.931 (inactive),1.03 (inactive),1.05 (inactive),0.997 (inactive),1.01 (inactive),0.989 (inactive),1.05 (inactive)
CCOC(=O)c1ccc(OC(=O)CCCCCNC(=N)N)cc1 [Gabexate mesilate] (20 µM),1.07,1,0.974,1.02,0.978 (inactive),0.953 (inactive),0.865 (inactive),1.01 (inactive),1.07 (inactive),0.998 (inactive),1.04 (inactive),0.776 (inactive)
CC(COc1ccccc1)NN (stereo not drawn) [Phenoxypropazine dihydrochloride] (20 µM),1.06,0.99,0.988,0.995,1.05 (inactive),0.619 (active),1 (inactive),1.01 (inactive),1.01 (inactive),0.965 (inactive),1.02 (inactive),1.01 (inactive)
CS(=O)(=O)c1ccc(C2=C(c3ccccc3)C(=O)OC2)cc1 [Rofecoxib] (20 µM),1,0.962,0.973,1.1,0.981 (inactive),1.2 (inactive),1.08 (inactive),1.02 (inactive),0.99 (inactive),1.04 (inactive),1.01 (inactive),1.07 (inactive)
CCCCCN(CCCCC)C(=O)C(CCC(=O)O)NC(=O)c1ccc(Cl)c(Cl)c1 (stereo not drawn) [Lorglumide sodium salt] (20 µM),0.981,1.02,1.02,1.01,0.987 (inactive),0.763 (active),0.94 (inactive),1.07 (inactive),1.01 (inactive),1.03 (inactive),1.01 (inactive),0.919 (inactive)
O=C(CCCN1CC=C(n2c(=O)[nH]c3ccccc32)CC1)c1ccc(F)cc1 [Droperidol] (20 µM),1.02,0.959,1.02,0.835,0.994 (inactive),0.988 (inactive),0.963 (inactive),0.977 (inactive),1.02 (inactive),1.03 (inactive),1 (inactive),0.956 (inactive)
